Data on 33 compounds can be found in PubChem BioAssay AID2061166 (Soto Lab, Mitchell Center for Alzheimers Disease and …, 2025).

In the test the target is Microtubule-associated protein tau (Homo sapiens) (UniProt P10636). The experiment in a line: inhibitors of seeded tau aggregation, primary screen, biochemical, seed amplification, ThT fluorescence (AID 2061166). The settings on record: Recombinant tau seeded by AD brain, ThT fluorescence AUC; at 100 µM; active compounds read high.

Unmarked numbers belong to inactive results. The source made the active and inactive calls.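 The calls were made as follows: active = mean tau seeding fluorescence area under 1% of vehicle, meaning inhibition above a set limit; inactive = the rest.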

Microtubule-associated protein tau (Homo sapiens), sequence (P10636 whole entry, looked up): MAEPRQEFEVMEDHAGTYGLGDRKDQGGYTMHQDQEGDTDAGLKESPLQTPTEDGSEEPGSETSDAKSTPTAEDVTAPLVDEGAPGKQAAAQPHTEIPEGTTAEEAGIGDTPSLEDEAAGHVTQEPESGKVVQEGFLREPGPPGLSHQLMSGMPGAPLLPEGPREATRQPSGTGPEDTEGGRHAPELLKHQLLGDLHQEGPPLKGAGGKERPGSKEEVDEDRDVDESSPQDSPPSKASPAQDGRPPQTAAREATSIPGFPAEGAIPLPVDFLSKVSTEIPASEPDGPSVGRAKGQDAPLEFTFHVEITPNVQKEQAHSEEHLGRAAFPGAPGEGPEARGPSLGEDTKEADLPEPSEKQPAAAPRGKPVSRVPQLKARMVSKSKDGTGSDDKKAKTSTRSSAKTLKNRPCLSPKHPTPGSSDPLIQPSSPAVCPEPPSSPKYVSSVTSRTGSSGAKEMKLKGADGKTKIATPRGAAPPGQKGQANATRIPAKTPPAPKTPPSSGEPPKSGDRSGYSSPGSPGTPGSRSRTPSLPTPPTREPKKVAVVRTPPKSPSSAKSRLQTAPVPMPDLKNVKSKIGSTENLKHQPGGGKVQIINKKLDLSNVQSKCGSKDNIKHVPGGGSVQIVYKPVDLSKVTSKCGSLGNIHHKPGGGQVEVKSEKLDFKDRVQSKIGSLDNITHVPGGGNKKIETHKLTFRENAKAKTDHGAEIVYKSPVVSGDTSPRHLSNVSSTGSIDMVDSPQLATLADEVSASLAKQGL

A word on the inhibition: it is the relative decrease from the control value, in per cent. Take `O=c1c(O)c(-c2cc(O)c(O)c(O)c2)oc2cc(O)cc(O)c12`: the inhibition was 95.3%.

With `NC(=O)N1CCC(CC(=O)N2CCC(C3c4ncc(Br)cc4CCc4cc(Cl)cc(Br)c43)CC2)CC1` (stereo not drawn), the inhibition is 20.1%.

For the compound `CC(C)COc1ccc(CNC(=O)N(Cc2ccc(F)cc2)C2CCN(C)CC2)cc1`, the inhibition was -91.6%.

On to `CC(=O)Oc1ccccc1C(=O)O`, for which the inhibition was 2.58%.

As to `CC(=O)Oc1cc(C(F)(F)F)ccc1C(=O)O`, the inhibition is 27%.

As to `CN(C)CCCN1c2ccccc2Sc2ccccc21`, the inhibition is 13.2%.

Turning to `CC1CCC2(C(=O)O)CCC3(C)C(=CCC4C5(C)CC(O)C(O)C(C)(CO)C5C(O)CC43C)C2C1C` (stereo not drawn), the inhibition is 31%.

Consider `CC(OC1OCCN(Cc2n[nH]c(=O)[nH]2)C1c1ccc(F)cc1)c1cc(C(F)(F)F)cc(C(F)(F)F)c1` (stereo not drawn), for which the inhibition is 60.4%.

Turning to `CC1=NN(c2ccccc2)C(=O)C1`, the inhibition is 48.4%.

`O=C(c1cc(O)c(O)c(O)c1)c1ccc(O)c(O)c1O`: the inhibition was 97.9%.

In the case of `COc1cc(C=CC(=O)CC(=O)C=Cc2ccc(O)c(OC)c2)ccc1O`, the inhibition was 86.4%.

In the case of `O=C(C=Cc1ccc(O)c(O)c1)OC(Cc1ccc(O)c(O)c1)C(=O)O` (stereo not drawn), the inhibition is 95%.

In the case of `CN(C)CCc1c[nH]c2ccc(Cn3cncn3)cc12`, the inhibition is -4.86%.

Take `CCc1cc2c(cc1N1CCC(N3CCOCC3)CC1)C(C)(C)c1[nH]c3cc(C#N)ccc3c1C2=O`: the inhibition was -7.3%.

With `O=c1cc(-c2ccccc2)oc2cc(O)c(O)c(O)c12`, the inhibition is 97.6%.

On to `COc1cc(C(=O)NCc2ccc(OCCN(C)C)cc2)cc(OC)c1OC`, for which the inhibition was 10.7%.

For the compound `CC12CC3CC(C)(C1)CC(N)(C3)C2`, the inhibition was 10.2%.

For `COc1ccc(Cl)cc1C(=O)NCCc1ccc(S(=O)(=O)NC(=O)NC2CCCCC2)cc1`, the inhibition is -30.9%.

As for `COc1cc(C(C)=O)ccc1OCCCN1CCC(c2noc3cc(F)ccc23)CC1`, the inhibition is -61.2%.

For `OC(CCN1CCCCC1)(c1ccccc1)C1CCCCC1` (stereo not drawn), the inhibition is 21.7%.

Consider `Cc1cc(=O)n(-c2ccccc2)n1C`, for which the inhibition was 8.96%.

Turning to `CC(C)(Sc1cc(C(C)(C)C)c(O)c(C(C)(C)C)c1)Sc1cc(C(C)(C)C)c(O)c(C(C)(C)C)c1`, the inhibition was 23%.

Consider `Nc1ccc(S(=O)(=O)c2ccc(N)cc2)cc1`, for which the inhibition was 26.5%.

As to `C#CCC(Cc1cnc2nc(N)nc(N)c2n1)c1ccc(C(=O)NC(CCC(=O)O)C(=O)O)cc1` (stereo not drawn), the inhibition is -3.35%.

For `O=NN(CCCl)C(=O)NC1CCCCC1`, the inhibition is 14.1%.

With `Cc1nc2c([nH]1)CCN(C(=O)c1ccc(NC(=O)c3ccccc3-c3ccccc3)cc1)c1ccccc1-2`, the inhibition is 6.08%.

In the case of `C=CCc1ccc(O)c(-c2ccc(O)c(CC=C)c2)c1`, the inhibition is 93.5%.

In the case of `Nc1c(N=Nc2ccc(-c3ccc(N=Nc4cc(S(=O)(=O)O)c5ccccc5c4N)cc3)cc2)cc(S(=O)(=O)O)c2ccccc12`, the inhibition is 100% (active).

Take `CCCCOc1ccc(CC(=O)NO)cc1`: the inhibition is 16.6%.

On to `Nc1ccccc1NC(=O)c1ccc(CNC(=O)OCc2cccnc2)cc1`, for which the inhibition is -34.7%.

For `CC(C)(C)c1cc(C(C)(C)C)c(NC(=O)c2c[nH]c3ccccc3c2=O)cc1O`, the inhibition is -88.7%.

On to `CCCCCCCCCC(=O)O`, for which the inhibition was 0.189%.

With `Cc1ccc(C(C)C)cc1O`, the inhibition was 10.5%.
